Experimental data published in PubChem BioAssay (Tox21).
Inconclusive results are not listed. The source made the active and inactive calls. Unless noted, calls follow the shape of the full dose curve.

Legend:
[1] = qHTS assay to identify small molecule agonists of the sonic hedgehog signaling (Shh) pathway (AID 1259368);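 also: NIH/3T3-derived 3T3Gli1-Luc cells carrying a stable Gli1-driven firefly luciferase reporter; series mostly up to about 92 µM; nearly all actives have a fitted effect of over 15% in size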
How it was run: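 Quantitative high-throughput format using a Gli1-driven firefly luciferase reporter line derived from NIH/3T3 cells. After a 24 hr compound treatment at 37 C and 5% CO2, luminescence reported Gli1 response element activity.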

[2] = qHTS assay to identify small molecule antagonists of the sonic hedgehog signaling (Shh) pathway (AID 1259369); also: nearly all actives have a fitted effect of over 45% in size; also: potency is read from the fitted curve at half-maximal effect
How it was run: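 Stable Gli1-Luc reporter NIH/3T3 clone; quantitative HTS in stimulated mode with conditioned medium. Luminescence measured after 24hr compound treatment at 37 C.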

[3] = biological target: Estrogen receptor beta (Homo sapiens) (UniProt Q92731); experiment: qHTS assay to identify small molecule agonists of the estrogen receptor beta (ER-beta) signaling pathway (AID 1259377; active = well fitted activation curve with a large enough effect in the signal ratio in the repeat runs, not every such curve was filed as active; the % refers to the signal ratio)
How it was run: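 HEK293T ER-beta-UAS-bla; 2% charcoal-stripped FBS; cells pre-incubated 6 hr, compound 16 hr, 37C/5% CO2; LiveBLAzer B/G FRET substrate 2 h RT; fluorescence intensity read.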

[4] = biological target: Estrogen receptor beta (Homo sapiens) (UniProt Q92731); experiment: qHTS assay to identify small molecule antagonists of the estrogen receptor beta (ER-beta) signaling pathway (AID 1259378; active = well fitted inhibition curve with a large enough effect in the signal ratio in the repeat runs, not every such curve was filed as active; the % refers to the signal ratio; also: potency is read from the fitted curve at half-maximal effect)
How it was run: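 ER-beta-UAS-bla HEK293T (GripTite) cells in 2% charcoal-stripped FBS medium were preincubated 6 hr at 37C, dosed with compound, then stimulated with 1 nM E2 (final) for 16 hr; beta-lactamase reporter read by B/G FRET fluorescence after 2 hr substrate loading.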

[5] = qHTS assay to identify small molecule agonists of the androgen receptor (AR) signaling pathway in the presence of an antagonist - cell viability counter screen (AID 1259379; active = well fitted curve in the direction sought with a large enough effect in the repeat runs; an effect the other way counts as inactive or inconclusive;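 also: MDA-kb2 human breast cancer cells carrying an MMTV luciferase reporter; series mostly up to about 92 µM; nearly all actives have a fitted effect of over 25% in size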)
How it was run: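 Nilutamide-containing (3.0uM final) MDA-kb2 cultures, 3,000 cells/well, were treated with compounds across 15 concentrations. After 16 hr at 37C with no CO2, cell viability was determined by CellTiter-Fluor fluorescence in the luciferase assay wells.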

[6] = qHTS assay to identify small molecule agonists of the estrogen receptor beta (ER-beta) signaling pathway - cell viability counter screen (AID 1259380; active = well fitted curve in the direction sought with a large enough effect in the repeat runs; an effect the other way counts as inactive or inconclusive; also: nearly all actives have a fitted effect of over 30% in size)
How it was run: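 Steps: plate ER-beta-UAS-bla HEK293T cells, rest 6 hr; add compounds in DMSO; incubate 16 hr at 37C, 5% CO2; add FRET substrate 2 hr; add CellTiter-Glo, wait 30 min at room temperature; read luminescence.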

[7] = biological target: Androgen receptor (Homo sapiens) (UniProt P10275); experiment: qHTS assay to identify small molecule agonists of the androgen receptor (AR) signaling pathway in the presence of an antagonist (AID 1259381); also: nearly all actives have a fitted effect of over 15% in size
How it was run: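 Reporter-gene luminescence from MDA-kb2 cells exposed 16hr at 37C (0% CO2) to 15-point compound titrations with 3.0uM final nilutamide as AR antagonist.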

[8] = qHTS assay to identify small molecule antagonists of the estrogen receptor beta (ER-beta) signaling pathway - cell viability counter screen (AID 1259382; active = well fitted curve in the direction sought with a large enough effect in the repeat runs; an effect the other way counts as inactive or inconclusive; also: series mostly up to about 92 µM; nearly all actives have a fitted effect of over 55% in size)
How it was run: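 Viability is scored by CellTiter-Glo luminescence (30 min, room temperature) in ER-beta-UAS-bla HEK293T wells already read for reporter fluorescence. Compound exposure lasts 16 hr at 37C alongside 1nM 17-beta-estradiol in charcoal-stripped serum medium.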

[9] = biological target: Estrogen receptor (Homo sapiens) (UniProt P03372); experiment: qHTS assay to identify small molecule agonists of the estrogen receptor alpha (ER-alpha) signaling pathway in the presence of an antagonist (AID 1259383); also: top concentration of the series differs between compounds; nearly all actives have a fitted effect of over 15% in size
How it was run: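 Readout was ERE-driven luciferase luminescence in VM7Luc4E2 cells, which express full-length ER-alpha endogenously. Compounds were tested at 15 concentrations for 22hr alongside 10.0nM ICI-182,780 (final concentration).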

[10] = qHTS assay to identify small molecule agonists or antagonists of the thyroid stimulating hormone receptor (TSHR) signaling pathway - wild type cell line counter screen (AID 1259384)
How it was run: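 Wild-type HEK293 cells were plated 18 h at 37 C/5% CO2, pin-dosed with compound plus Ro20-1724 medium, held 30 min at room temperature, then given cAMP-d2 and anti-cAMP-cryptate; fluorescence was read after 1 h. Fifteen concentrations, triplicate.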
% is scaled to controls: 0 for no effect and ±100 for the full control effect.

Sequence of Androgen receptor (Homo sapiens) (P10275 whole entry, looked up): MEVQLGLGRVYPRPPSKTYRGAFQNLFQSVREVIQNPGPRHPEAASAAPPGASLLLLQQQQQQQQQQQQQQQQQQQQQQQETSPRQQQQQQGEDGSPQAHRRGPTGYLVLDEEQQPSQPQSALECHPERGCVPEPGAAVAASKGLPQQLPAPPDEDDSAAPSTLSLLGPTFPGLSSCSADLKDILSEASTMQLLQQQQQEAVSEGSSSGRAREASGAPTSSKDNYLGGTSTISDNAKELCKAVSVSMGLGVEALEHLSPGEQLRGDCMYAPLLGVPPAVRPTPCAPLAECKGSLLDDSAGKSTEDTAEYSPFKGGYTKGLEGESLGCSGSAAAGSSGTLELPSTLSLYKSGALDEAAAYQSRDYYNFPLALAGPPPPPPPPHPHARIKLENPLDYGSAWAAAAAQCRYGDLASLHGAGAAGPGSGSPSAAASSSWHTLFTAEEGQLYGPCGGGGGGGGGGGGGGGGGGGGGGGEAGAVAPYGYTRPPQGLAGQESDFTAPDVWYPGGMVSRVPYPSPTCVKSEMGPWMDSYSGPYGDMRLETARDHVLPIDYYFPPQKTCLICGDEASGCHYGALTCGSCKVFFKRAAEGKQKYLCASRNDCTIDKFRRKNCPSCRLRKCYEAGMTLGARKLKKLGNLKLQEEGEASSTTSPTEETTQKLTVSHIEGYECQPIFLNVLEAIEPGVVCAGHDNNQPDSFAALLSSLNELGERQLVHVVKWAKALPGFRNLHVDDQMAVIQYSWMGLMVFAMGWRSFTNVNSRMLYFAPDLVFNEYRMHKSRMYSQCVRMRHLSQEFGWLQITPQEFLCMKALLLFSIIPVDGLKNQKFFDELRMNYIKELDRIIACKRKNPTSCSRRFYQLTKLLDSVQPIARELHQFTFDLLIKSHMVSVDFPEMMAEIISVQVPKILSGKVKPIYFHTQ
Sequence of Estrogen receptor (Homo sapiens) (P03372 whole entry, looked up): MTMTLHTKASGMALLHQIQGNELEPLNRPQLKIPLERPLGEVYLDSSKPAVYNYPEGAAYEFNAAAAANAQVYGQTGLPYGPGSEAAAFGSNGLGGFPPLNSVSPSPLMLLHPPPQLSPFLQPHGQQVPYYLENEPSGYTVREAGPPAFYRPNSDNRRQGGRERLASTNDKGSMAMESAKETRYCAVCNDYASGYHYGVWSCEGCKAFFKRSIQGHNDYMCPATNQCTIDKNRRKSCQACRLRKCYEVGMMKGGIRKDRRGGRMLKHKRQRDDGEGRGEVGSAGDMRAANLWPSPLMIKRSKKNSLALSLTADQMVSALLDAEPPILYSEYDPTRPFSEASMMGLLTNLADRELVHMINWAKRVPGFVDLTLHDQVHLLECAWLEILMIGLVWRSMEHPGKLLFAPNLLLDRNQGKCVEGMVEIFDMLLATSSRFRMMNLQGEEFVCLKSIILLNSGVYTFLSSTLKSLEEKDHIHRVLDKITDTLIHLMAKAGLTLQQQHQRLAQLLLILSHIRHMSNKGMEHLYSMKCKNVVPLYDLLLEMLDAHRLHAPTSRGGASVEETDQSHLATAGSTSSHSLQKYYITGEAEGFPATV
Sequence of Estrogen receptor beta (Homo sapiens) (Q92731 whole entry, looked up): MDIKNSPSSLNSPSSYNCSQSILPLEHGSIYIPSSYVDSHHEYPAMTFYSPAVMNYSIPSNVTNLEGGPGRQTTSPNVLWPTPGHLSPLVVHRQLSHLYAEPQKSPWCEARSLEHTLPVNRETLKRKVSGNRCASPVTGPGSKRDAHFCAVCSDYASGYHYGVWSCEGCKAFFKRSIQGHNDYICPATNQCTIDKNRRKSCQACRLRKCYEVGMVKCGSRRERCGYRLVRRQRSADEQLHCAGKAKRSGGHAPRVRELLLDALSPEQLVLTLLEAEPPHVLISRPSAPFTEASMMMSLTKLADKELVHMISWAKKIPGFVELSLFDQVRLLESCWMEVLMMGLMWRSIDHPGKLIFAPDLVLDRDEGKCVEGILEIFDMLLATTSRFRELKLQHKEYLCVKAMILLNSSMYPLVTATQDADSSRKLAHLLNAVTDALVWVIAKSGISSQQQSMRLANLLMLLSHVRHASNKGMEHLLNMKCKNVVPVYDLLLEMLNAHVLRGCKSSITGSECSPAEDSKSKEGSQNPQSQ

CC(C)CCCCCCN
inactive: Potency [1] | Potency [2] | outcome [3] | Potency [4] | Potency [5] | Potency [6] | Potency [7] | Potency [8] | Potency [9] | outcome [10]

C1CCCCCCCCCCC1
inactive: activity change [1] -0.649% [at 18.9 µM, active compounds read high] | activity change, negative = inhibition [2] 13.4% [at 19 µM] | activation [3] -0.402% [at 19 µM] | activity, negative = inhibition [4] 0.969% [at 19 µM] | activity change, negative = cytotoxicity [5] -1.18% [at 19 µM] | activity change, negative = cytotoxicity [6] -0.0692% [at 19 µM] | Potency [7] | activity change, negative = cytotoxicity [8] 1.11% [at 19 µM] | activation [9] -2.76% [at 19 µM] | cAMP activity change [10] -4.57% [at 18.9 µM]

C=CCn1c(=O)n([C@@H]2O[C@H](CO)[C@@H](O)[C@H]2O)c2nc(N)[nH]c(=O)c21
inactive: Potency [1] | Potency [2] | outcome [3] | Potency [4] | Potency [5] | Potency [6] | Potency [7] | Potency [9] | outcome [10]

CCC(C(=O)NC(N)=O)c1ccccc1 (stereo not drawn)
inactive: Potency [1] | Potency [2] | outcome [3] | Potency [4] | Potency [5] | Potency [6] | Potency [8] | outcome [10]

NS(=O)(=O)c1cc2c(cc1C(F)(F)F)NC(Cc1ccccc1)NS2(=O)=O (stereo not drawn)
inactive: Potency [1] | Potency [2] | outcome [3] | Potency [4] | Potency [5] | Potency [6] | Potency [7] | Potency [8] | outcome [10]

Oc1cc(O)c2c(c1)O[C@H](c1ccc(O)c(O)c1)[C@H](O)C2
inactive: Potency [1] | Potency [2] | outcome [3] | Potency [4] | Potency [5] | Potency [6] | Potency [8] | Potency [9] | outcome [10]

C=C(C)C(=O)NCCCN(C)C
inactive: Potency [1] | Potency [2] | outcome [3] | Potency [4] | Potency [5] | Potency [6] | Potency [8]

Nc1nc2c(ncn2CCC(CO)CO)c(=O)[nH]1
inactive: Potency [1] | Potency [2] | outcome [3] | Potency [4] | Potency [5] | Potency [6] | Potency [8] | Potency [9] | outcome [10]

C[N+](C)(C)CC[N+]1(C)Cc2c(Cl)c(Cl)c(Cl)c(Cl)c2C1
inactive: Potency [1] | Potency [2] | outcome [3] | Potency [4] | Potency [5] | Potency [6] | Potency [8] | Potency [9] | outcome [10]

O=C1OC(=O)c2cc([N+](=O)[O-])ccc21
inactive: Potency [1] | Potency [2] | outcome [3] | Potency [4] | Potency [5] | Potency [6] | Potency [8] | Potency [9] | outcome [10]

O=C(O)C1CCC1
inactive: Potency [1] | Potency [2] | outcome [3] | Potency [4] | Potency [5] | Potency [6] | Potency [8] | Potency [9] | outcome [10]

CCCCOCC(C)OCC(C)O (stereo not drawn)
inactive: Potency [1] | Potency [2] | outcome [3] | Potency [4] | Potency [5] | Potency [6] | Potency [8]

COCCOC(=O)CC#N
inactive: Potency [1] | Potency [2] | outcome [3] | Potency [4] | Potency [5] | Potency [6] | Potency [8] | Potency [9] | outcome [10]

C/C=C1\C(=O)C[C@H]2[C@@H]3CCC4=CC(=O)CC[C@]4(C)[C@H]3CC[C@]12C
active: Potency [2] 5.99 µM | Potency [4] 26.8 µM
inactive: Potency [1] | outcome [3] | Potency [5] | Potency [6] | Potency [8] | Potency [9]

OC[C@H]1O[C@@H]2O[C@H]3[C@H](O)[C@@H](O)[C@@H](O[C@H]4[C@H](O)[C@@H](O)[C@@H](O[C@H]5[C@H](O)[C@@H](O)[C@@H](O[C@H]6[C@H](O)[C@@H](O)[C@@H](O[C@H]7[C@H](O)[C@@H](O)[C@@H](O[C@H]8[C@H](O)[C@@H](O)[C@@H](O[C@H]9[C@H](O)[C@@H](O)[C@@H](O[C@H]1[C@H](O)[C@H]2O)O[C@@H]9CO)O[C@@H]8CO)O[C@@H]7CO)O[C@@H]6CO)O[C@@H]5CO)O[C@@H]4CO)O[C@@H]3CO
inactive: Potency [1] | Potency [2] | outcome [3] | Potency [4] | Potency [5] | Potency [6] | Potency [8] | outcome [10]

COc1ccc(NC(C)=O)cc1
inactive: Potency [1] | Potency [2] | outcome [3] | Potency [4] | Potency [5] | Potency [6] | Potency [7] | Potency [8] | outcome [10]

CC(C)c1cccc(O)c1
inactive: Potency [1] | Potency [2] | outcome [3] | Potency [4] | Potency [5] | Potency [6] | Potency [8] | outcome [10]

CCCOCC(C)OCC(C)O (stereo not drawn)
inactive: Potency [1] | Potency [2] | outcome [3] | Potency [4] | Potency [5] | Potency [6] | Potency [7] | Potency [8] | outcome [10]

CCCC(C)CO (stereo not drawn)
inactive: Potency [1] | Potency [2] | outcome [3] | Potency [4] | Potency [5] | Potency [6] | Potency [7] | Potency [8] | outcome [10]

OCCN1C[C@H](O)[C@@H](O)[C@H](O)[C@H]1CO
inactive: Potency [1] | Potency [2] | outcome [3] | Potency [4] | Potency [5] | Potency [6] | Potency [7] | Potency [8] | Potency [9] | outcome [10]

Nc1nc(F)nc2c1ncn2[C@@H]1O[C@H](CO)[C@@H](O)[C@@H]1O
inactive: Potency [1] | Potency [2] | outcome [3] | Potency [4] | Potency [5] | Potency [6] | Potency [8] | Potency [9] | outcome [10]

C[C@H]1O[C@@H](n2cc(F)c(=O)[nH]c2=O)[C@H](O)[C@@H]1O
inactive: Potency [1] | Potency [2] | outcome [3] | Potency [4] | Potency [5] | Potency [6] | Potency [8] | outcome [10]

C1=C\CC/C=C\CC/C=C\CC/1
inactive: Potency [1] | Potency [2] | outcome [3] | Potency [4] | Potency [5] | Potency [6]
